Measurements from PubChem BioAssay AID504400 (The Scripps Research Institute Molecular Screening Center, 2011).
Values without a mark were called inactive. No rule for the calls is given here.

Tested on: Potassium Channel [KATP]
Assay: CYP450 and receptor off-target profile – biochemical, Ricerca HitProfilingScreen, selectivity assay for S1P4 agonist project, late-stage follow-up (AID 504400)
Settings: Ricerca radioligand binding/enzyme panel plus CYP450, at 10 µM, stronger effect = higher value

**Q.** For Clc1ccc(OCCOc2ccc(Br)nc2Br)c(Cl)c1, which inhibition is on record?
**A.** Its inhibition is 20%.
